In the supplement of paper PMC10681739 one finds RUNX1 binding intensity and ETS1 binding intensity data, which are given here for 53 sequences.

Test [1] concerns the target RUNX1 (UniProt Q01196). The test can be described thus: RUNX1 binding intensity (PBM fluorescence), RUNX1 alone (arbitrary fluorescence units); higher = stronger binding. The following applies: RUNX1 concentration 2 nM; ETS1 concentration 0 nM. The method, then: (§1)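 Cooperative gcPBM on 36-bp genomic probes with neighbouring ETS1 and RUNX1 sites. Recombinant human RUNX1 (2 nM) was incubated alone or with ETS1 (25 nM) and detected with anti-RUNX1 antibody plus Alexa488 secondary. Values are medians over 4 replicate spots; the RUNX1+ETS1 data were normalised to the RUNX1-only data. The probes sit in constant array flanks that are not printed.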

Test [2] addresses T1, ETS1 (UniProt P14921).
T1 sequence: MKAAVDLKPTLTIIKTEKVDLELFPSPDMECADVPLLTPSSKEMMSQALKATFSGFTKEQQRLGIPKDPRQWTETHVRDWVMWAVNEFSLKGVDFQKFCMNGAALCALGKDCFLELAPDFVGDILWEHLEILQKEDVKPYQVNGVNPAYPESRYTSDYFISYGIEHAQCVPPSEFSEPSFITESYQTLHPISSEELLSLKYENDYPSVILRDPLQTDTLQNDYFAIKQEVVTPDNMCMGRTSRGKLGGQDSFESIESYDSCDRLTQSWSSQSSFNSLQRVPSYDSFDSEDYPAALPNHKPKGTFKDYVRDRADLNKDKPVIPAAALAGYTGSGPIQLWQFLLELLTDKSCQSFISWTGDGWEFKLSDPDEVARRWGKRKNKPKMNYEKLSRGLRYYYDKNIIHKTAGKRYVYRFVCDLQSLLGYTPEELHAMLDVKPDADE
The test can be described thus: ETS1 binding intensity (PBM fluorescence) in presence of RUNX1, normalised to ETS1-only experiment (arbitrary fluorescence units); higher = stronger binding. The following applies: ETS1 concentration 1 nM; RUNX1 concentration 25 nM.

In test [3] the target is RUNX1 (UniProt Q01196). The test can be described thus: RUNX1 binding intensity (PBM fluorescence) in presence of ETS1, normalised to RUNX1-only experiment (arbitrary fluorescence units); higher = stronger binding. To be noted: RUNX1 concentration 2 nM; ETS1 concentration 25 nM. How it is done:
as §1

The target in test [4] is T1, ETS1. The test can be described thus: ETS1 binding intensity (PBM fluorescence), ETS1 alone (arbitrary fluorescence units); higher = stronger binding. The following applies: ETS1 concentration 1 nM; RUNX1 concentration 0 nM.
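Wherever RUNX1 binding intensity (PBM fluorescence) in presence of ETS1, normalised to RUNX1-only experiment is given: Full-length recombinant human ETS1 or RUNX1 bound to double-stranded 36-bp genomic probes on microarrays, detected by protein-specific primary antibody and Alexa488 secondary, spot fluorescence as median of four replicate spots.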
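Wherever RUNX1 binding intensity (PBM fluorescence), RUNX1 alone is given: Full-length recombinant human RUNX1 bound to double-stranded 36-bp genomic probes on a high-density microarray, scored as Alexa488 fluorescence per spot via anti-RUNX1 antibody, median of four replicate spots.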

RUNX1, sequence (Q01196 whole entry): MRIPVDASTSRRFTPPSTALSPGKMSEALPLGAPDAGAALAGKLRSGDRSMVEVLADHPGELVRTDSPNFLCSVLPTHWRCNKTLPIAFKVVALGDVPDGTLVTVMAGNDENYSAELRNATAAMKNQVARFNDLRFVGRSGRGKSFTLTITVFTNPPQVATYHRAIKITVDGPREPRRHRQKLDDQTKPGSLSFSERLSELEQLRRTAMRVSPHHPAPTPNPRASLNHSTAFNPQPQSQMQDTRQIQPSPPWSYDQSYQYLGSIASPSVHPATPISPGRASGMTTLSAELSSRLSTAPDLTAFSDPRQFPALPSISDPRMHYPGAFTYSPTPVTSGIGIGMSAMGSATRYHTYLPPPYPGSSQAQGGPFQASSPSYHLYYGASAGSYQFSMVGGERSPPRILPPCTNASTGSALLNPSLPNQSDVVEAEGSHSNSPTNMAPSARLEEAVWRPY

For the sequence GCATTGTGCTTCCGCTCGGGGAAAGACCGCTTACGG, the RUNX1 binding intensity with RUNX1 [1] is 851; with RUNX1 [3] it was 1590. Moreover, the ETS1 binding intensity in the test with ETS1 [2] turned out to be 911.
As to TCTGATGTGCCTTCTTCCTGACCACAGCAACTACTA, the RUNX1 binding intensity with RUNX1 [1] worked out at 1250; in the test with RUNX1 [3], 1270. In addition, the ETS1 binding intensity in the test with ETS1 [2] was found to be 511.
Regarding GACACCCCACACCGGAAACCTCAGACAGTCCTCAGC, the RUNX1 binding intensity worked out at 1170 with RUNX1 [1] and 2900 with RUNX1 [3]. Also, the ETS1 binding intensity in the test with ETS1 [2] was found to be 4680.
For the sequence CTGTCCGCGACATCCGGGACCTGCGGGACCGCCGAT, the results for the RUNX1 binding intensity in the test with RUNX1 [1] and in the test with RUNX1 [3] were 765 and 1760, respectively. The ETS1 binding intensity with ETS1 [2] is 1470.
For ACTAGAAGCGGAAGTAGTTGTGGGCGCCTTTGCAAC, in that order: 662, 1410 and 7470.
With TGGGGAGCAGGAAGCTGGGGGCGGTTGTGGAGGGAC, the results for the RUNX1 binding intensity with RUNX1 [1] and with RUNX1 [3] were 723 and 867, respectively. The ETS1 binding intensity with ETS1 [2] is 1600.
For CCTGCTGCTTCCGCCCGGAGTTGTTGTGGGCTCCAG, in that order: 806, 1870 and 661.
GAAAGACAGGATGTGGGATAGATCTCAACCACCTTT: the values for the RUNX1 binding intensity with RUNX1 [1] and with RUNX1 [3] were 817 and 4740, respectively. Further, in the test with ETS1 [2], the ETS1 binding intensity amounted to 4970.
For CAGGGTGTCGGCTTCCGGCGGTTGCCCACTTTCGGC, in that order: 763, 1790 and 1090.
For TGGATGGCAAGCAACGGAAACCGCAAACAGGGCTGT, in that order: 15600, 26600 and 6230.
For GTTCTCAGCTTCCTGTTCACAGAGAAACCTCAGACA, in that order: 946, 1390 and 1560.
For the sequence GGGCAGCAGCAGACCGGAAACCACAGCCGACTAAGA, the figures for the RUNX1 binding intensity with RUNX1 [1] and with RUNX1 [3] were 1160 and 3330, respectively. For the same sequence, in the test with ETS1 [2], the ETS1 binding intensity amounted to 29500.
Consider TAGCATGTGAGCTTCCTGTGGGTTTGTGCAGCCCCA, for which the RUNX1 binding intensity with RUNX1 [1] was determined as 708; with RUNX1 [3], 1440. Besides, the ETS1 binding intensity with ETS1 [2] came to 654.
For the sequence ATCAGAGCGGAAATCTCAGTCTTGTGTGGGGACCTG, the RUNX1 binding intensity with RUNX1 [1] was determined as 647; in the test with RUNX1 [3] it was 919. Also, the ETS1 binding intensity with ETS1 [2] amounted to 1820.
As to GGCAACCTGAGCTTCCGTGTAAAACCACAGTGTGAC, the RUNX1 binding intensity worked out at 1100 in the test with RUNX1 [1] and 1290 with RUNX1 [3]. Further, the ETS1 binding intensity in the test with ETS1 [2] worked out at 964.
On the same counts, the results for CGGTGGCTTCCGGCCCATGGCGGTGGTTGGTGACTC are 770, 1840 and 953.
On to GTGTGAAGGAAGTGTGAGATCAAACCACAGCTGGGT, for which the RUNX1 binding intensity worked out at 874 with RUNX1 [1] and 947 with RUNX1 [3]. In addition, the ETS1 binding intensity in the test with ETS1 [2] was 901.
On the same counts, the results for TCCAGCCCCACCGGAAGTGGATGTGGTTAATCTAGT are 955, 6380 and 56400.
As for TGGCTGTCACTTCCTGTCCCACTGTGGTTCCTGGGA, the figures for the RUNX1 binding intensity in the test with RUNX1 [1] and with RUNX1 [3] were 763 and 1820, respectively. The ETS1 binding intensity with ETS1 [2] was 5740.
On the same counts, the results for TGTCGTACATTTCCGCCTTGTGGGCACAATCTGATT are 971, 1950 and 1280.
On the same counts, the results for CCCTCAGCGGAAGTGGAAGCTGTGGTTTCCAAAGGC are 916, 3570 and 17000.
Take TTAGCACATCCTGGGTACACAGACCACAGCCTCCTC: the RUNX1 binding intensity amounted to 972 in the test with RUNX1 [1] and 2140 with RUNX1 [3]. Besides, the ETS1 binding intensity with ETS1 [2] was 475.
For the sequence GGGAACTCACACCGGAAACCACAGAACCAAGAGTGG, the figures for the RUNX1 binding intensity in the test with RUNX1 [1] and in the test with RUNX1 [3] were 3800 and 6540, respectively. Besides, in the test with ETS1 [2], the ETS1 binding intensity worked out at 16300.
As for GCAAGGCAACAGGAAATTGTGGGGAAATTTTAAAAA, the RUNX1 binding intensity in the test with RUNX1 [1] is 770; with RUNX1 [3] it was 1070. In addition, in the test with ETS1 [2], the ETS1 binding intensity came out at 6190.
For CCCTTCGCTTCCGCTCCGCGTTCCCACAATGCAGTG, in that order: 1600, 3700 and 1090.
For the sequence AGGCTCATTTCCTGTTTTCATGTGGTTTAGAGAAAA, the RUNX1 binding intensity with RUNX1 [1] was 1320; with RUNX1 [3], 3930. Besides, in the test with ETS1 [2], the ETS1 binding intensity came out at 5130.
Turning to ACTCACTTCCGTTTAGCTTATCAACCACCAAGAGAC, the RUNX1 binding intensity was found to be 1390 with RUNX1 [1] and 3210 in the test with RUNX1 [3]. The ETS1 binding intensity with ETS1 [2] was found to be 1060.
TGATTAAAAACAGGATGTGGGTGAATAGTCATGCAT: the RUNX1 binding intensity stood at 759 with RUNX1 [1] and 2490 in the test with RUNX1 [3]. Moreover, in the test with ETS1 [2], the ETS1 binding intensity stood at 7580.
With ACTACAGGAGGAAACTACAGCCTAAACCACATGCAA, the RUNX1 binding intensity with RUNX1 [1] was determined as 975; with RUNX1 [3], 892. Moreover, the ETS1 binding intensity with ETS1 [2] came out at 1010.
Take GCCATGGCCACTTCCTGCTTGTAACCACAGCCCAGA: the results for the RUNX1 binding intensity with RUNX1 [1] and with RUNX1 [3] were 1210 and 5520, respectively. For the same sequence, the ETS1 binding intensity with ETS1 [2] came to 13200.
For the sequence CTTAGCGGAAGAGGCGTGACCCAGGCGTACCGCAGG, the RUNX1 binding intensity with RUNX1 [1] amounted to 804; in the test with RUNX1 [3], 870. For the same sequence, the ETS1 binding intensity with ETS1 [2] was 1320.
Turning to GTTTCATGTTAAGTAGGATGTGGTCAGTTAGCTTCG, the RUNX1 binding intensity with RUNX1 [1] amounted to 1120; with RUNX1 [3] it was 1290. Moreover, the ETS1 binding intensity in the test with ETS1 [2] was 5410.
Take GGACGCCGCCGGAAGCGCGACCCGCACTCCCGGTAG: the values for the RUNX1 binding intensity with RUNX1 [1] and with RUNX1 [3] were 794 and 1260, respectively. Besides, the ETS1 binding intensity in the test with ETS1 [2] amounted to 3500.
AGGGCATAAACAGGATGTGGTGTTGGATGAAACCTT: the results for the RUNX1 binding intensity with RUNX1 [1] and with RUNX1 [3] were 750 and 1360, respectively. Moreover, the ETS1 binding intensity in the test with ETS1 [2] amounted to 7490.
In the case of CTCACAGAGCAAGTAGGATGTGGTTTCCAGGGGCTG, the ETS1 binding intensity with ETS1 [4] is 781. In addition, the RUNX1 binding intensity with RUNX1 [1] amounted to 800.
On to GTGGGGCAGGATGTGCTTGCCTGGCTGCGGTTGGAC, for which the ETS1 binding intensity with ETS1 [4] worked out at 2170. For the same sequence, in the test with RUNX1 [1], the RUNX1 binding intensity was determined as 877.
Turning to TTACACAACAGGAAACTATGTTTAGCGGTTAATCCA, the ETS1 binding intensity with ETS1 [4] worked out at 2490. Besides, the RUNX1 binding intensity with RUNX1 [1] turned out to be 885.
The sequence TTGAATATGAAAGGAAGTGGTTAGGTGATGTGTTCT returned an ETS1 binding intensity in the test with ETS1 [4] of 2370. For the same sequence, the RUNX1 binding intensity in the test with RUNX1 [1] was determined as 826.
On to GGCTTGATTGAACGAGGATGTGGTTCTTGGGTGGGA, for which the ETS1 binding intensity with ETS1 [4] was 686.
Turning to TCAATGACAGGAAGTTTTTAAACCACATACGGCTAA, the ETS1 binding intensity with ETS1 [4] was 2780. In the test with RUNX1 [1], this sequence yielded an RUNX1 binding intensity of 904.
As for TTACTTCTCAGGAAGCGCTGTGGGGCTGGGGTTGCT, the ETS1 binding intensity with ETS1 [4] was found to be 676.
With GCAGGAAGACTAACACAAAACCATCAAACCACTCTG, the ETS1 binding intensity with ETS1 [4] came out at 511.
GTGGTCTCTCCCGGAAAAACCACTTCCACCGAGAAC returned an ETS1 binding intensity with ETS1 [4] of 932. Further, the RUNX1 binding intensity with RUNX1 [1] stood at 861.
In the test with ETS1 [4], GGGGAACGGAAGCTGCTGTCGTTACTGGCGGTTGTA had an ETS1 binding intensity of 1510. Besides, in the test with RUNX1 [1], the RUNX1 binding intensity was found to be 767.
The sequence CACCTGCCTTGCTTCCTGCGGTGCAACCAGCGGGAG yielded an ETS1 binding intensity with ETS1 [4] of 444.
Take TAGCCATCGTGCAAAGGATGTGGTGAAGTCAGTCAG: in the test with ETS1 [4], the ETS1 binding intensity was determined as 942.
CATCAAAAACAGAGGAAGCCACAGCAAATTGCTGCC registered an ETS1 binding intensity with ETS1 [4] of 523.
For the sequence TCTCCTTTCAGGAAGCTGCACCCAAACCACCCTCAG, in the test with ETS1 [4], the ETS1 binding intensity turned out to be 606. In the test with RUNX1 [1], this sequence yielded an RUNX1 binding intensity of 996.
For CAGAGCCAAACATGCGGAAGTGGTTACGTGTACTAG, in that order: 3280 and 795.
Turning to ACTTCCAGGAAGCCCCATAGTCCAGAAACCCACACA, the ETS1 binding intensity in the test with ETS1 [4] worked out at 493.
CAGGAGCAGTGTAGAGGAAGTGGTTTCCATCACGGA: in the test with ETS1 [4], the ETS1 binding intensity is 2630. Also, the RUNX1 binding intensity in the test with RUNX1 [1] came out at 862.
In the test with ETS1 [4], AAAACAACTTCCTTCCCCTCTCTCTCCACCACAGTC gave an ETS1 binding intensity of 554.
Take AAATATAGTGCTAAAGGAAGTGGTTTTCATGCAACT: the ETS1 binding intensity with ETS1 [4] came to 2380. This sequence also yielded an RUNX1 binding intensity in the test with RUNX1 [1] of 670.
